FLuc inh = Photinus pyralis luciferase inhibition; Potency, µM (top dose mostly 115 µM), usual class: inhibitors; 2.5% of 76,000 active; purified P. pyralis luciferase, luminescence, biochemical; also: nearly all actives have a fitted effect of over 65% in size
Target sequence (P08659 whole entry, looked up): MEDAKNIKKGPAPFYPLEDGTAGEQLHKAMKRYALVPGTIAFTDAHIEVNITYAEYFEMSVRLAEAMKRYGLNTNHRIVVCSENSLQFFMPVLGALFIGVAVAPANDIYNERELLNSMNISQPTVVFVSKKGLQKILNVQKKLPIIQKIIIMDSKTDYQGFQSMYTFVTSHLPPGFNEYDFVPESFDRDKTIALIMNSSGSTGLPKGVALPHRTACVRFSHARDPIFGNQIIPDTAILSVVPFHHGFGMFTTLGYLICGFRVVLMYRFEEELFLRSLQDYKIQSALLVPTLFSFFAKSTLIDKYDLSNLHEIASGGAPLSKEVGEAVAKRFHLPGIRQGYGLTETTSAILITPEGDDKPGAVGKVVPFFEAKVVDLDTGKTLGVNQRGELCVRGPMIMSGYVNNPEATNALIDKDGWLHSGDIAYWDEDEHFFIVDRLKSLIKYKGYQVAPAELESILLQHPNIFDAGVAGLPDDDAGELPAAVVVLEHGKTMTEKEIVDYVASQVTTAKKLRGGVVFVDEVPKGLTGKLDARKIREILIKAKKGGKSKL
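Luminescence read by CCD imager after adding enzyme (10nM final) to wells holding compound, titrated in qHTS. Substrates 10uM each D-luciferin and ATP; buffer 50mM Tris acetate pH 7.5, 10mM Mg acetate, Tween-20, BSA.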
GPT2 inh = blocks human glutamate pyruvate transaminase 2 | Potency, µM (highest dose often 57.7 µM), for inactives: at the top dose activity change, negative = inhibition, usual class: inhibitors | Recombinant GPT2, coupled pyruvate oxidase/HRP Amplex Red fluorescence | Q8TD30 | 0.25% of 100,000 active; also: nearly all actives have a fitted effect of over 60% in size
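Recombinant GPT2 (10ng/uL) with 250uM a-KG and 2mM L-alanine, 30 min at room temperature, in HEPES pH 7.5 buffer. Pyruvate detected by pyruvate oxidase/HRP/Amplex Red fluorescence after 30 min in the dark; AOA (50uM) as positive control.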
NIH3T3 tox = kills NIH 3T3 cells; NIH 3T3 viability, CellTiter-Glo ATP luminescence, 48-72 h; Potency, µM (top dose mostly 96.7 µM), for inactives: at the top dose activity change, negative = cytotoxicity, hits mostly inhibitors; 4.3% of 94,000 active; AID 1345082; also: nearly all actives have a fitted effect of over 55% in size
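First NIH 3T3 cells are plated at 400 cells/well; next compound is pinned in; then plates incubate 48 or 72 hr at 37 °C; finally CellTiter-Glo is added and luminescence read after 10 min.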
HEK cytotox = HEK 293 cell cytotoxicity; HEK 293 viability, ATP luminescence (CellTiter-Glo), 48-72 h; Potency, µM (titrated, usually from 115 µM), inactives show at the top dose activity change, negative = cytotoxicity, hits mostly inhibitors; 6.6% of 94,000 active; also: nearly all actives have a fitted effect of over 60% in size
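Cells seeded first (HEK 293, 250 cells/well), then compound added by pintool. Incubation ran 48 or 72 hr at 37 degree Celsius. CellTiter-Glo was added and luminescence imaged after 10 min at room temperature.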
hNpr1 antagonist = blocks ANP-stimulated signaling of human Npr1 receptor. P16066. 1.6% of 76,000 active. Potency, µM (titrated, usually from 46.3 µM), for the others: at the top dose activity change, negative = inhibition, most hits filed as inhibitors. HEK293 hNpr1 GloSensor cGMP, ANP-stimulated luminescence; calls by dose curve; also: nearly all actives have a fitted effect of over 60% in size
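HEK293 cells stably expressing human Npr1 and cGMP GloSensor pGS-40F, loaded 2 h with 2% GloSensor reagent, given compound 30 min at room temperature. Luminescence read before and 20 min after 0.1 nM hNppA.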
Starred values were filed as active, the others as inactive; i = inactive; ? = inconclusive; . = no result given; [ ] = dose if it differs, or a comment. Hits are enriched below; roughly 10% of the tested compounds scored in any of these assays. Unless noted, calls follow the shape of the dose curve; as a rule, active = well fitted curve in the direction sought with a large enough effect; inconclusive = small, poorly fitted or top-dose-only effect, or another doubt; inactive = no such curve, though single readings can be large; an effect the other way counts as inactive or inconclusive. % is scaled to controls: 0 for no effect and ±100 for the full control effect; potency is read from the fitted curve at half-maximal effect.

SMILES	FLuc inh	GPT2 inh	NIH3T3 tox	HEK cytotox	hNpr1 antagonist
Cc1ccc(S(=O)(=O)NC[C@H]2C[C@@H]3CCN2C[C@@H]3CN2CCCCC2)cc1	i	1.9%[88.5 µM]	-22.7%[174 µM]	?	4.4%[70.6 µM]
COc1ccc(-c2cc([C@H]3CN4CC[C@H]3C[C@@H]4COC(=O)Nc3ccccc3)n(C)n2)cc1	i	i	20µM*	?	-6.5%
O=[N+]([O-])c1ccc(Cl)nc1N1CC2CCC(C1)N2CC(F)(F)F	.	?	?	39.8µM*	.
CC(C)CN[C@H]1[C@H](O)[C@H](O)C[C@@H]1c1ccccc1	i	4.3%[88.5 µM]	-18.7%[230 µM]	-2.4%[230 µM]	-4.7%[70.6 µM]
COc1cc2c(cc1Oc1ccccc1)NC(=O)C21CCN(Cc2ccccn2)CC1	i	?	?	56.2µM*	-17.2%[70.6 µM]
CN1C(=O)CO[C@H]2CN(C3CCOCC3)C[C@H]21	i	i	4.7%[230 µM]	-1.6%[230 µM]	2.7%[70.6 µM]
CN(C[C@H]1CN2CC[C@H]1C[C@@H]2CNC(=O)c1ccc(C(F)(F)F)cc1)c1ccccc1	i	1.2%[88.5 µM]	44.7µM*	28.2µM*	?
C#C[C@H]1CN2CC[C@H]1C[C@@H]2CNCc1cccc(Cl)c1	i	-3.3%[88.5 µM]	?	126µM*	-4.5%[70.6 µM]
CCN(CC)C[C@H]1CN2CC[C@H]1C[C@@H]2CNC(=O)Nc1cccc(SC)c1	i	1.1%[88.5 µM]	39.8µM*	50.1µM*	-3.4%[70.6 µM]
COc1ccccc1-c1cc([C@H]2CN3CC[C@H]2C[C@@H]3COC(=O)NC(C)C)nc(C)n1	i	2.0%[88.5 µM]	44.7µM*	?	-3.7%[70.6 µM]
CN1CCc2c([nH]c3ccccc23)C12CCNCC2	i	3.0%	?	89.1µM*	-0.6%
Cn1nc(-c2ccc3ccccc3c2)cc1[C@H]1CN2CC[C@H]1C[C@@H]2CNC(=O)Nc1ccccc1	i	-2.7%	20µM*	?	0.2%
CN(CCc1ccccn1)C[C@H]1CN2CC[C@H]1C[C@@H]2CNC(=O)Nc1ccccc1	i	2.7%[88.5 µM]	-7.1%[174 µM]	i	-1.1%[70.6 µM]
Cn1nc(-c2cccs2)cc1[C@H]1CN2CC[C@H]1C[C@@H]2COC(=O)Nc1ccccc1	i	i	35.5µM*	44.7µM*	-16.0%[70.6 µM]
Cc1nc(-c2ccco2)cc([C@H]2CN3CC[C@H]2C[C@@H]3CNC(=O)Nc2ccccc2)n1	i	-11.3%[88.5 µM]	?	89.1µM*	-11.0%[70.6 µM]
O=C(c1cccs1)N1[C@H]2CC[C@@H]1c1cnc(-c3ccc(F)cc3)nc1C2	?	-29.4%	?	?	11.2µM*
COc1cc2c(cc1OCC1CC1)NC(=O)C21CCN(Cc2cccc(O)c2)CC1	?	-6.0%[88.5 µM]	?	89.1µM*	-8.9%[70.6 µM]
Cn1nc(C2CCCCC2)cc1[C@H]1CN2CC[C@H]1C[C@@H]2CO	i	1.8%[88.5 µM]	?	?	0.5%[70.6 µM]
O=C(Nc1ccc2n(c1=O)C[C@H]1C[C@@H]2CN(C2CCOCC2)C1)c1ccccc1	i	-26.9%[88.5 µM]	-23.7%[138 µM]	?	-12.6%[70.6 µM]
COc1ccc(NC(=O)N2[C@H]3CC[C@@H]2c2cncnc2C3)cc1OC	i	?	3.8%	2.7%	4.5%
COc1cc2c(cc1OCc1ccncc1)NC(=O)C21CCN(Cc2cccc(O)c2)CC1	i	-3.1%	?	?	-20.2%
C=C[C@H]1CN2CC[C@H]1C[C@@H]2CNCc1cccc(Cl)c1	i	i	?	?	-13.7%[70.6 µM]
O=C1N(c2ccccn2)C[C@H]2CN(Cc3ccccc3)CCN12	20µM*	-0.6%[88.5 µM]	-12.4%[138 µM]	-7.3%[172 µM]	-20.5%[70.6 µM]
CCC1(N2CCN(C(=O)Cc3ccccc3F)CC2)CCN(S(C)(=O)=O)C1 (stereo not drawn)	?	4.3%	1.3%	?	5.5%
Cc1ncc2c(n1)C[C@@H]1CC[C@H]2N1S(=O)(=O)Cc1ccccc1	i	2.9%	2.1%	i	-1.8%
CCC1CC2CN3CCc4c([nH]c5ccccc45)C(C(=O)OC)(C2)C13 (stereo not drawn)	.	-3.5%[27.3 µM]	.	.	.

From PubChem
